Hits are enriched below; roughly 1.4% of the tested compounds scored in any of these assays.
VHR inh abs: VHR1 phosphatase inhibitors, primary screen, biochemical, absorbance, uHTS; Dual specificity protein phosphatase 3 (Homo sapiens), P51452; recombinant VHR phosphatase, pNPP absorbance; inhibition, % at 13.3 µM; actives 0.52% (n = 290,000); AID 1654, 2009; in the data active means inhibition above about 50%
Target sequence (P51452 whole entry, looked up): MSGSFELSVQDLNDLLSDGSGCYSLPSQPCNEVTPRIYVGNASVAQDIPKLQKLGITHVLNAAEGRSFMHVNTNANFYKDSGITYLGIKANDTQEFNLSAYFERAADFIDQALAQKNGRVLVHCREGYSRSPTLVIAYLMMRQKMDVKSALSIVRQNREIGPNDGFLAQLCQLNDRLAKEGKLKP
Sa RN4220 lethal: growth inhibition of S. aureus RN4220, primary screen, OD600 | actives 0.33% (n = 330,000) | inhibition, % (test concentration not listed) | 16 h; in the data active means inhibition above about 85%;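 further: plate controls were untreated cells for no effect and reference antibiotic for full effect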
3CLpro inhibitor: SARS-CoV 3CLpro protease inhibitors, primary screen, biochemical, quenched FRET | recombinant SARS-CoV 3CLpro, quenched FRET peptide cleavage | AID 1706, 2009 | inhibition, % at 6 µM | actives 0.14% (n = 290,000) | Replicase polyprotein 1ab (Severe acute respiratory syndrome coronavirus), P0C6X7; in the data active means inhibition above about 12%
BJeLR lethal: MLPCN primary cell-based screen for lethality selective to Ras in HRASV12 cells; AID 1554, 2009; BJeLR (HRASV12) viability, CellTiter-Glo ATP luminescence, 48 h; inhibition, % (concentration not given with the values); actives 0.17% (n = 300,000); in the data active means inhibition above about 50%
PrPC surface inh: inhibitors of human cell surface prion protein PrPC, primary screen, cell-based, TR-FRET | actives 0.43% (n = 370,000) | inhibition, % at 13.8 µM | TR-FRET read-out | AID 720596, 2013 | Major prion protein (Homo sapiens), P04156; in the data active means inhibition above about 24%; further: 0% = median of the test wells and 100% = reference compound wells
Sa ugtP lethal: growth inhibition of ugtP-null S. aureus, primary screen, RN4220 ugtP deletion, OD600. 16 h. growth inhibition, % (concentration not given with the values). actives 0.54% (n = 330,000); in the data active means growth inhibition above about 68%;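 further: plate controls were untreated wells for no effect and antibiotic for full effect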
The depositor's hits bear a star.

For CC(=CC(=O)c1ccccc1)Nc1ccc2c(c1)OCO2 the results were Sa RN4220 lethal 10 and Sa ugtP lethal -6.
`COc1ccc(C(=O)Nc2nc3ccccc3s2)c(OC)c1` gave VHR inh abs 4, 3CLpro inhibitor 0, BJeLR lethal 53* and PrPC surface inh 4.
For Nc1ncc(S(=O)(=O)c2ccc([N+](=O)[O-])cc2)s1 the results were Sa RN4220 lethal 98*, PrPC surface inh -13 and Sa ugtP lethal 96*.
Screening CC(NC(=O)C(C#N)=Cc1ccc(Cl)c([N+](=O)[O-])c1)c1ccccc1 (centres undefined) returned Sa RN4220 lethal 24 and Sa ugtP lethal 1.
CCN1CCCC1CNC(=O)c1cn(C)c2ccc(S(=O)(=O)N3CCCCCC3)cc2c1=O (centres undefined) was read as VHR inh abs 51*, Sa RN4220 lethal -14, 3CLpro inhibitor -2, PrPC surface inh -8 and Sa ugtP lethal -8.
`O=S1(=O)C=C(Sc2nnc(-c3ccccc3)o2)c2ccccc21` gave VHR inh abs -10, Sa RN4220 lethal 93*, 3CLpro inhibitor 1, BJeLR lethal 43 and Sa ugtP lethal 91*.
Screening CC(C)C1COC(c2cccc(C3=NC(C(C)C)CO3)c2)=N1 (centres undefined) returned Sa RN4220 lethal 4 and Sa ugtP lethal 3.
`CCOC(=O)C1C2COc3ccc(C)cc3C2N2C(=O)CN(Cc3ccccc3)C(=O)[C@@]12C` (some centres undefined) gave Sa RN4220 lethal 3 and Sa ugtP lethal 4.
For CCOC(=O)[C@]12Cc3ccc(C)cc3[C@H]1N(C1CCCCC1)C(=O)c1ccccc12 the results were PrPC surface inh 33*.
`CC1CN(C(C)CO)C(=O)c2cccc(NS(=O)(=O)c3cccs3)c2OC1CN(C)Cc1ccc(C(F)(F)F)cc1` (centres undefined) gave Sa RN4220 lethal 7 and Sa ugtP lethal 1.
For CCOC(=O)[C@]12Cc3c(cc(OC)c(OC)c3OC)[C@H]1N(C1CCCCC1)C(=O)c1ccccc12 the results were PrPC surface inh 32*.
Nc1nc(CN2CCN(Cc3ccccc3)CC2)nc(N2CCCc3ccccc32)n1 was read as VHR inh abs 54*, Sa RN4220 lethal 0, 3CLpro inhibitor -2, BJeLR lethal -6, PrPC surface inh 0 and Sa ugtP lethal 9.
`CN(/N=C/c1cc([N+](=O)[O-])ccc1O)c1ccccc1` gave VHR inh abs 1, 3CLpro inhibitor -4, BJeLR lethal -1 and PrPC surface inh -4.
`CC(C)c1ccc(NC(=S)Nc2ccc(OC(F)(F)F)cc2)cc1` gave VHR inh abs 21, Sa RN4220 lethal 2, 3CLpro inhibitor 4, BJeLR lethal 5, PrPC surface inh -2 and Sa ugtP lethal -18.
Screening CCC1=C(OC(=O)N(CC)CC)N2C(=O)OC(=NCCc3c[nH]c4ccccc34)[C@]2(Cc2ccccc2)C2C1=CCC1C(=O)NC(=O)C12 (some centres undefined) returned Sa RN4220 lethal 2 and Sa ugtP lethal 3.
Screening Cc1nn(CC(=O)NC2C(=O)N3C(C(=O)O)=C(CSc4nnnn4C)CSC23)cc1Br (centres undefined) returned VHR inh abs 7, Sa RN4220 lethal 100*, 3CLpro inhibitor 6, BJeLR lethal 1, PrPC surface inh -7 and Sa ugtP lethal 99*.
Cc1ccc(C#N)c(SCCN2CCCCC2)n1 was read as VHR inh abs 52*, Sa RN4220 lethal 2, 3CLpro inhibitor -1, BJeLR lethal -7, PrPC surface inh -2 and Sa ugtP lethal 6.
`O=C(c1ccccc1)c1c2c(cc3sc4ccccc4[n+]13)-c1cccc3cccc-2c13` gave VHR inh abs 12, Sa RN4220 lethal 100*, 3CLpro inhibitor -124, PrPC surface inh -6 and Sa ugtP lethal 100*.
Cc1onc(-c2ccccc2Cl)c1C(=O)NC(=S)NCC(=O)c1ccccc1 was read as VHR inh abs 57*, Sa RN4220 lethal -1, 3CLpro inhibitor -3, BJeLR lethal 2, PrPC surface inh 1 and Sa ugtP lethal -6.
CC1CN(C(C)CO)C(=O)c2cccc(N(C)C)c2OC1CN(C)C(=O)Nc1ccc(C(F)(F)F)cc1 (centres undefined) was read as Sa RN4220 lethal 1 and Sa ugtP lethal -1.
`c1coc(-c2nc(-c3ccco3)c(-c3ccco3)nc2-c2ccco2)c1` gave VHR inh abs 51*, Sa RN4220 lethal 9, 3CLpro inhibitor -1, BJeLR lethal 11, PrPC surface inh -11 and Sa ugtP lethal 15.
For CCCCN1C(=N)N([C@@H](CCC)CN2CCC[C@H]2CN2C(N)=NC[C@H]2CC(C)C)C[C@H]1Cc1ccccc1 the results were Sa RN4220 lethal -2, PrPC surface inh 3 and Sa ugtP lethal 6.
Screening CCN1CCN(CCCNC(=O)c2cc3cc4ccc(OC)cc4nc3o2)CC1 returned VHR inh abs 55*, Sa RN4220 lethal -2, 3CLpro inhibitor -6, BJeLR lethal -3 and Sa ugtP lethal 0.
`Cc1ccccc1COC(=O)CNC(=O)c1sc2ccccc2c1Cl` gave Sa RN4220 lethal 1, BJeLR lethal -6, PrPC surface inh 5 and Sa ugtP lethal 6.
COC(=O)C1=C(c2cc3ccccc3s2)CC2CCC1N2C(=O)NCCS(C)=O (centres undefined) was read as Sa RN4220 lethal 5 and Sa ugtP lethal 3.
`CC(C)(C)c1ccc(Cn2ccc(-c3ccc4c(c3)OCO4)n2)cc1` gave VHR inh abs 13, Sa RN4220 lethal 5, 3CLpro inhibitor -5, BJeLR lethal -4, PrPC surface inh -1 and Sa ugtP lethal 93*.
Screening O=C(NC(CO)Cc1ccccc1)c1ccco1 (centres undefined) returned Sa RN4220 lethal 8 and Sa ugtP lethal 15.
O=C(Nc1ccc(Cl)cc1)c1cc2c(cc1O)[nH]c1ccccc12 was read as VHR inh abs -4, Sa RN4220 lethal 95*, 3CLpro inhibitor 6, BJeLR lethal 19, PrPC surface inh -2 and Sa ugtP lethal 98*.
`CCC[C@@H](CN1CCC[C@H]1CN1C(N)=NC[C@H]1C(C)C)N1C[C@@H](Cc2ccccc2)N(CCCC2CCCC2)C1=N` gave Sa RN4220 lethal 100*, PrPC surface inh -3 and Sa ugtP lethal 101*.
For O=C(CCCCCCCCCCC(=O)NCc1cccnc1)NCc1cccnc1 the results were VHR inh abs 32, Sa RN4220 lethal 2, 3CLpro inhibitor -3, BJeLR lethal 74*, PrPC surface inh 12 and Sa ugtP lethal 4.

From PubChem BioAssay
